According to PubChem BioAssay AID1578 (Sanford-Burnham Center for Chemical Genomics, 2009):
Hit rate of the full screen: of about 290,000 compounds, about 3,000 (1%) were called active. The list comes from a sample in which actives are over-represented; it also holds similar structures and randomly drawn compounds. A number with no mark means an inactive call. Cut-off read from the data, not from the text of the source: active = inhibition mostly above about 36% (no sharp cut-off); inactive = mostly below about 34%.

Assay: inhibition of NOD1-driven NF-kB reporter – cell-based, luminescence, uHTS, primary screen (AID 1578);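 note: HEK-293T reporter cells stimulated with the NOD1 agonist gamma-tri-DAP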
Settings: NOD1-driven NF-kB luciferase reporter cells, at 4 µM, hits give high values

SMILES	inhibition
Clc1ccc(-n2nnc(-c3cccnc3Cl)n2)cc1Cl	-3%
CN1CCN(C(=S)c2ccc(Cl)cc2)CC1	1.9%
COc1ccc(C(=O)NCC(=O)OCC(=O)Nc2cc(OC)ccc2OC)cc1	-4.7%
Cc1cc(C(=O)CCl)c(C)n1-c1c(C)n(C)n(-c2ccccc2)c1=O	42.5% (active)
COc1ccc(C(=O)NCCNc2ccc([N+](=O)[O-])cc2)cc1	-51.3%
Cc1ccc2c(N)c(C)ccc2c1	-4.1%
Cc1nc(N2CCN(c3ccccn3)CC2)c2c(C)c(C(=O)N3CCN(c4cccc(Cl)c4)CC3)sc2n1	18%
CCOC(=O)c1cnc(Nc2nc3ccccc3o2)nc1C	78.1% (active)
CC1CCCN1CC#CC(O)(c1ccccc1)c1ccccc1 (configuration not stated)	0.2%
CCOC(=O)C(Cc1ccccc1)NC(=O)CNC(C)=O (configuration not stated)	-11.4%
Cc1ccc(C)c(NC(=O)CCN2CCCCC2)c1	-14.7%
CC(C)N(c1ccccc1)c1ccc(NC(=O)CCl)cc1	95.4% (active)
Cn1c(=O)c2c(nc(SCc3ccccc3F)n2C)n(C)c1=O	24%
O=C(CCCn1c(=S)[nH]c2cc3c(cc2c1=O)OCO3)N1CCN(c2ccc(F)cc2)CC1	-8.6%
COc1ccc2c(c1)C(=O)C(=O)N2CC1COc2ccccc2O1 (configuration not stated)	-10%
CCCc1nc2ccc(N)cc2c(=O)n1Cc1ccccc1Cl	-43.9%
CC(=O)Oc1ccc(N2C(=O)C3C4C=CC(CO)(O4)C3C2=O)cc1 (configuration not stated)	-9.3%
O=C(Nc1ccc(F)cc1)c1nc[nH]c1C(=O)Nc1ccc([N+](=O)[O-])cc1	45%
Cc1cccc(C=Nc2ccc3c4c(cccc24)CC3)c1O	-17.9%
Cc1oc2c(c1C(=O)O)C(=O)c1ccccc1C2=O	-30.8%
CCc1oc2ccccc2c1C(=O)c1cc(Br)c(O)c(Br)c1	87.3% (active)
CN1CCN(C(=O)/C(=C/c2ccccc2F)NC(=O)c2ccccc2)CC1	-17.7%
Cc1ccc(C)c(C(C)NC(=S)NCc2ccc(F)cc2)c1 (configuration not stated)	52.6% (active)
COCCn1c(C)cc(C(=O)COC(=O)c2ccc[nH]c2=O)c1C	50.7%
COCCNC(=O)/C(C#N)=C/C=C/c1ccccc1[N+](=O)[O-]	76.2% (active)

SMILES	inhibition
N#Cc1c(-c2ccccc2)cc(-c2ccccc2)nc1SCCC(=O)O	3.1%
Cc1ccc(OCCNC(=O)c2ccc3c(c2)OCO3)cc1	-63.7%
O=C(c1ccc(S(=O)(=O)Nc2ccccc2)cc1)N1CCCCCCC1	-14.1%
Cc1ccc(-n2ncc3c(SCc4cccnc4)ncnc32)c(C)c1	1.6%
Cc1sc2ncnc(N3CCC(C(=O)NNC(=O)c4ccccc4Cl)CC3)c2c1C	5.2%
O=C(Nc1cccnc1)OC1CCCC1	-40.3%
O=C(C#Cc1ccccc1)c1ccco1	72.9% (active)
COc1cccc(Nc2c(Nc3cccc(OC)c3)c(=O)c2=O)c1	-10.3%
Cc1cc(Br)ccc1OCCCCNCCO	-40.2%
CS(=O)(=O)N(CC(=O)N1CCCCC1)C1CCCCC1	9.1%
Fc1ccc(-c2nc3nc4ccccc4nc3n2Cc2ccco2)cc1	-13.7%
COc1ccc(OCCC(=O)OCC(=O)NC(=O)NC(C)(C)C)cc1	7%
COc1cccc(/C=C2\Sc3ccc(C(=O)NCc4cccnc4)cc3N(C)C2=O)c1	44.2%
COc1cccc(CNC(=O)CSCc2cnn(-c3ccccc3)c2-n2cccc2)c1	19.5%
CCN1CCN(C(c2cccs2)C(C)NC(=O)c2ccco2)CC1 (configuration not stated)	5.5%
O=C(N/N=C/c1c(F)cccc1Cl)C1CC1	-15.7%
Cc1ccccc1NC(=O)C1CCC(=O)N1 (configuration not stated)	96.7% (active)
C#CCOn1c(-n2nc(C)cc2C)nc2ccccc2c1=O	2.3%
CCc1ccc(-c2nn(-c3ccccc3)cc2C2SCC(=O)N2Cc2ccco2)cc1 (configuration not stated)	11.4%
C=C1C(=O)C=C[C@]2(C)C[C@@H]3OC(=O)[C@](C)(O)[C@H]3C[C@@H]12	33.2% (active)
CN(C(=O)COc1ccc(Cl)cc1)c1nnc(C23CC4CC(CC(C4)C2)C3)s1	4.5%
CNC(=S)NNC(=O)c1sc2cc(C(F)(F)F)cnc2c1-c1ccccn1	-34.8%
COc1ccc(NC(=S)NC(NC(=O)CCl)C(Cl)(Cl)Cl)c([N+](=O)[O-])c1 (configuration not stated)	76.4% (active)
O=C(O)c1ccc(N/N=C/c2ccc3c(c2)OCO3)cc1	80.4% (active)
CC12CCC(C(=O)O)(c3nc(C#N)c(C#N)nc31)C2(C)C (configuration not stated)	-25.8%

SMILES	inhibition
CNC(=O)CCc1[nH]c2ccccc2c1Sc1ccccc1	2.6%
Cc1c(NC(=O)Nc2cccc(C#N)c2)c(=O)n(-c2ccccc2)n1C	-8.2%
O=S(=O)(O)c1ccc(N=NNc2ccc(Br)cc2)cc1	-12.1%
Cc1cccc(-n2c(SCc3cc(=O)n4c(C)cccc4n3)nc3[nH]ncc3c2=O)c1	-6.2%
CCOc1ccc(C(=O)c2ccccc2C(=O)O)cc1OCC	-35.3%
Cc1c(C)c2ccc(O)c(CN3CCN(C)CC3)c2oc1=O	2%
C=CCNC(=S)N1CCC(C(=O)c2ccc(F)cc2)CC1	-20.4%
C/C(=N\NC(=O)c1ccoc1C)c1ccc(Br)s1	15.3%
CC1CCCC(C)N1C(=O)c1cccc2c1-c1ccccc1/C2=N/O (configuration not stated)	75.8% (active)
COc1cc2c(cc1OC)C(c1cc(Br)ccc1F)N(C(=O)CCl)CC2 (configuration not stated)	37.2% (active)
C/C(=N\NC(=O)c1ccc2ccccc2c1)c1cccs1	-67.5%
COc1ccc(C(C(=O)NC2CCCCC2)N(C(=O)c2snc(C(N)=O)c2N)c2ccc(OC)cc2OC)cc1 (configuration not stated)	-7.1%
CCN(CC)CCNCC1C(=O)O[C@@H]2C[C@@]3(C)CCC[C@H](C)C3=C[C@H]12 (some centres not stated)	-10.7%
CCOc1ncccc1C(=O)N1CCN(C(c2ccccc2)c2ccccc2)CC1	-13%
Cc1cc(NC(=O)CSc2nc3ccsc3c(=O)n2CCCC(=O)NCCc2ccccc2)no1	-20%
COc1cc(NC(=O)COc2ccc(Cl)cc2)ccc1-c1cc2ccccc2oc1=O	12.1%
Cc1cc(-c2ccc([N+](=O)[O-])cc2)nc2ccccc12	-26.6%
COC(=O)c1cccc(NC(=O)NC(=O)c2ccccc2Cl)c1	30% (active)
C=CCN(c1ccccc1)S(=O)(=O)c1ccc(Cl)c(C(=O)OCC(=O)N(C)C2CCS(=O)(=O)C2)c1 (configuration not stated)	-31.4%
CCOC(=O)C1CCN(C(=O)CCc2c(C)nc3ncnn3c2C)CC1	2.5%
Cc1cccc(NC(=O)c2cccc(NC(=O)c3ccccc3)c2)n1	-35.6%
COc1cc(OC)c(OC)cc1/C=C1/Cc2ccccc2C1=O	-5%
Oc1ccc(Cc2ncc(C(F)(F)F)cc2Cl)cc1	5.6%
CC(CC(=O)N(C)C1CCCCC1)S(=O)(=O)c1ccc2c(c1)NC(=O)CO2 (configuration not stated)	-10.5%
COC(=O)N[C@H](CC(C)=O)c1cccc(C(F)(F)F)c1	-18.1%

SMILES	inhibition
CN1C(=O)c2cccc(NC(=O)CCc3ccccc3)c2C1=O	-23%
CN1C(=O)C(c2nnc(Nc3cccc4ccccc34)s2)C2CC1(C)Oc1ccccc12 (configuration not stated)	3.3%
O=C(Nc1nc2c(F)cc(F)cc2s1)c1ccco1	-3.5%
CCOC(=O)c1ccccc1NC(=O)CSc1ccc(-c2ccccn2)nn1	-59.6%
C#CCNC(=O)/C=C/c1ccc(C)cc1	-42.9%
CCOC(=O)CNc1cccc(C(F)(F)F)c1	-35.5%
CCN(c1ccccc1)S(=O)(=O)c1ccc2c(c1)CC(C)N2C(=O)C1CC1 (configuration not stated)	-12.9%
Cc1cccc(NC(=O)Nc2cccc(C#N)c2)n1	-17.2%
CCOP(=O)(c1ccc(N(C)C)cc1)C(O)c1ccccc1 (configuration not stated)	-12.2%
CC(=O)Nc1ccc(C(=O)N/C(=C/c2ccccc2)C(=O)Nc2cccc(C(=O)O)c2)cc1	-27.4%
O=C1c2ccccc2C2=Nc3ccccc3SC(c3ccccc3F)C12 (configuration not stated)	36.8%
CCN1CCN(CCOCCOc2ccccc2)CC1	75.5% (active)
Cn1c2ccccc2c(=O)c2ccc(C#CC3(N)CCCCC3)cc21	30.6%
CNCCCC1Sc2ccccc2Oc2ccccc21 (configuration not stated)	-31.7%
CC(=O)Nc1ccc(C(=O)c2ccccc2)cc1	-1%
C[C@@H]1C[C@@H]2OC(=O)[C@]3(C)[C@H]2[C@@H](OC3(C)O)[C@]2(C)C(=O)C=C[C@H]12 (some centres not stated)	-7.5%
CCC(c1nnnn1C(C)C)N1CCN(C2CCCC2)CC1 (configuration not stated)	-14%
C=CCN(c1nc(C)c(Br)c(OC)n1)S(=O)(=O)c1ccc(C)cc1	-14%
COc1ccccc1/C=C/C(C)=O	-47.2%
Cc1ccc(Cn2nnc3c(=O)n(Cc4cccc(C)c4)cnc32)cc1	3.6%
COc1ccc(CN(C)C(=O)c2ccc(COc3ccccc3)cc2)c(OC)c1	-11.1%
Cc1c(C(=O)NCCN(C)C)oc2ccc(S(=O)(=O)N3CCC4(CC3)OCCO4)cc12	-12.2%
